These results are taken from PubChem BioAssay (NCI).

About 83,000 compounds went through this panel and 20% of them were active in at least one assay; those are over-represented in the sample as a whole.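 Cell lines were cultured in 96-well plates, exposed to a single compound concentration, and assessed for percent growth 48 hours later.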 Unmarked numbers belong to inactive results. Active and inactive are the calls of the source. Rule for the calls: active = growth percent below 10; inactive = the rest.

The first test concerns MCF7 breast. Kind of test: NCI-60 one-dose screen, 48 h (100 = growth as untreated, 0 = no growth, -100 = all killed). Particulars: 10 µM unless noted.
For `CCCc1cc(=O)n2c(C(=O)Nc3ccccc3OC)c(C(=O)Nc3ccc(F)cc3)sc2n1`, the growth is 52.7% [30 µM].
On to `N#Cc1cccc(/C=C(/C(=O)c2ccccc2)c2ccccc2)c1`, for which the growth is 9.11% (active).
As to `CCC1(c2ccccc2)Oc2ccccc2-n2c(C#N)c3ccccc3c2C1=O` (stereo unspecified), the growth was 85.1%.
`C/C(=N/N=C(N)N)c1ccc(N)cc1`: the growth is 81.3%.
Still for that read-out and setting: the figure for `COc1ccc(/C=C(\C#N)c2ccccc2)cc1` is 103%; for `COc1cc(/C=C/C(=O)c2c(-c3ccc(F)cc3)nc3sc(C)nn23)cc(OC)c1OC` it is 14.3%.
Take `CCCCSc1cc(C)nc(N)n1`: the growth was 94.5%.
For the compound `COc1cc(/C=C/C(=O)c2c(-c3ccc(Cl)cc3)nc3sc(C)nn23)cc(OC)c1OC`, the growth is 38.1%.
As to `N#Cc1c2ccccc2c2n1-c1ccccc1OC(c1ccccc1)C2=O` (stereo unspecified), the growth was 72.4%.
`Cc1c(C(N)=O)sc2ncn(Cc3ccccc3)c(=O)c12`: the growth was 99.8%.
For the compound `CC1(C)OC(=O)C(=Cc2ccccc2Br)C(=O)O1`, the growth is 102%.
Still for that read-out and setting: the figure for `Cn1c(=O)c2nc(SCc3ccccc3)n(C)c2n(C)c1=O` is 106%; for `C/C(=N\N1CC(=O)NC1=O)c1ccc([N+](=O)[O-])o1` it is 85.6%; for `NC(N)=N/N=C(/c1ccccc1)c1ccc(Cl)cc1` it is 11.3%.
Consider `N#Cc1ccc(NC(=O)Nc2ccc(Oc3ccc(NC(=O)Nc4ccc(C#N)cc4)cc3)cc2)cc1`, for which the growth is 20.5%.
As to `Cc1c(NCc2nnc3n(Cc4ccccc4)c(=O)c4c5c(sc4n23)CCCC5)c(=O)n(-c2ccccc2)n1C`, the growth is 85.1%.
As for `Cc1cc(N2CCOCC2)nc(N2CCOCC2)n1`, the growth was 90.7%.
For the compound `COc1cc2c(C#N)n3c(c2cc1OC)C(=O)C(c1ccccc1)Oc1ccccc1-3` (stereo unspecified), the growth was 93.9%.
On the same count and under the same terms, the figure for `COc1ccc(OC)c(NC(=O)c2cc3oc4ccccc4c3cc2O)c1` is 83.3%.

For another test, the system named is HCT-116 colon. The test is described as above. Particulars: 10 µM unless noted.
On to `Cc1cc(NCCCNc2ccnc3cc(Cl)ccc23)nc(N2CCN(C)CC2)n1`, for which the growth was 18.5%.
Consider `CCCc1cc(=O)n2c(C(=O)Nc3ccccc3OC)c(C(=O)Nc3ccc(F)cc3)sc2n1`, for which the growth was 27.2% [30 µM].
On the same count and under the same terms, the figure for `N#Cc1cccc(/C=C(/C(=O)c2ccccc2)c2ccccc2)c1` is 25.6%; for `CCC1(c2ccccc2)Oc2ccccc2-n2c(C#N)c3ccccc3c2C1=O` (stereo unspecified) it is 86.7%; for `C/C(=N/N=C(N)N)c1ccc(N)cc1` it is 103%.
As for `CC(C)c1nc(N(C)S(C)(=O)=O)nc(-c2ccc(F)cc2)c1/C=C/[C@@H](O)C[C@@H](O)CC(=O)O`, the growth was 98.2%.
Still for that read-out and setting: as for `COc1ccc(/C=C(\C#N)c2ccccc2)cc1`, the figure is 85.4%; as for `Fc1ccc([C@@H]2CCNC[C@H]2COc2ccc3c(c2)OCO3)cc1`, 49.8%.
Turning to `COc1cc(/C=C/C(=O)c2c(-c3ccc(F)cc3)nc3sc(C)nn23)cc(OC)c1OC`, the growth was 14.7%.
For `CCC(C)CC(CC)NCCN1CCN(C(CC)CC(C)CC)C1=S` (stereo unspecified), the growth is 16.4%.
Turning to `COc1cccc(-c2nnc(N)o2)c1`, the growth was 100%.
Regarding `CCCCSc1cc(C)nc(N)n1`, the growth was 90.7%.
`Cc1ccsc1/C=C/C1=NCCCN1C`: the growth was 103%.
Turning to `Nc1c2ccccc2nc2ccccc12` (tested in a mixture with another compound), the growth was 13.6%.
As for `COc1cc(/C=C/C(=O)c2c(-c3ccc(Cl)cc3)nc3sc(C)nn23)cc(OC)c1OC`, the growth was 50.2%.
For `CCCCc1nc(Cl)c(CO)n1Cc1ccc(-c2ccccc2-c2nn[nH]n2)cc1`, the growth is 102%.
The same measure, in the same setting: as for `CN(CCOc1ccc(CC2SC(=O)NC2=O)cc1)c1ccccn1` (stereo unspecified), the figure is 103%.
Regarding `N#Cc1c2ccccc2c2n1-c1ccccc1OC(c1ccccc1)C2=O` (stereo unspecified), the growth is 11.3%.
For the compound `Nc1nc(N)c([N+](=O)[O-])c(=O)[nH]1`, the growth was 110%.
As for `Cc1c(C(N)=O)sc2ncn(Cc3ccccc3)c(=O)c12`, the growth is 94.7%.
Regarding `CC(=O)O[C@H]1C(=O)[C@@]2(C)C([C@H](OC(=O)c3ccccc3)[C@]3(O)C[C@H](OC(=O)[C@H](O)[C@@H](NC(=O)c4ccccc4)c4ccccc4)C(C)=C1C3(C)C)[C@]1(OC(C)=O)CO[C@@H]1C[C@@H]2O` (stereo partly specified), the growth is 7.81% (active).
For `CC1(C)OC(=O)C(=Cc2ccccc2Br)C(=O)O1`, the growth is 79.3%.
For `COC1CC2CCC(C)C(O)(O2)C(=O)C(=O)N2CCCCC2C(=O)OC(C(C)CC2CCC(O)C(OC)C2)CC(=O)C(C)C=C(C)C(O)C(OC)C(=O)C(C)CC(C)/C=C/C=C/C=C1C` (stereo unspecified), the growth is 49.5%.
As for `COc1cc([C@@H]2c3cc4c(cc3C(O[C@@H]3O[C@@H]5CO[C@@H](c6cccs6)OC5[C@H](O)[C@H]3O)C3COC(=O)[C@@H]32)OCO4)cc(OC)c1O` (stereo partly specified), the growth is -56.7% (active).
Regarding `Cn1c(=O)c2nc(SCc3ccccc3)n(C)c2n(C)c1=O`, the growth was 98.9%.
For the compound `O=c1cc(-c2cccnc2)oc2c1ccc1ccccc12`, the growth was 55.7%.
On to `C/C(=N\N1CC(=O)NC1=O)c1ccc([N+](=O)[O-])o1`, for which the growth is 106%.
In the case of `NC(N)=N/N=C(/c1ccccc1)c1ccc(Cl)cc1`, the growth is 24.9%.
Take `N#Cc1ccc(NC(=O)Nc2ccc(Oc3ccc(NC(=O)Nc4ccc(C#N)cc4)cc3)cc2)cc1`: the growth is 5.73% (active).
As for `Cc1c(NCc2nnc3n(Cc4ccccc4)c(=O)c4c5c(sc4n23)CCCC5)c(=O)n(-c2ccccc2)n1C`, the growth was 88.1%.
Regarding `O=C(Nc1ccc(OCc2nnc(-c3ccccc3)o2)c(F)c1)Nc1ccc(Cl)c(C(F)(F)F)c1`, the growth is 9.64% (active).
`Cc1cc(N2CCOCC2)nc(N2CCOCC2)n1`: the growth is 92.2%.
As for `COc1cc2c(C#N)n3c(c2cc1OC)C(=O)C(c1ccccc1)Oc1ccccc1-3` (stereo unspecified), the growth was 27.9%.
With `O=[N+]([O-])c1ccc(N/N=C\c2ccccc2[N+](=O)[O-])nc1`, the growth was 102%.
With `CO[C@H]1CC(O[C@@H]2/C(C)=C/C[C@@H]3C[C@@H](C[C@]4(CC[C@H](C)[C@@H](C5CCCCC5)O4)O3)OC(=O)[C@@H]3C=C(C)/C(=N/O)[C@H]4OC/C(=C\C=C\[C@@H]2C)[C@]43O)O[C@@H](C)C1O` (stereo partly specified), the growth is -95.6% (active).
Regarding `COc1ccc(OC)c(NC(=O)c2cc3oc4ccccc4c3cc2O)c1`, the growth is 106%.
With `C=C1CC[C@@H]2[C@](C)(COC(C)=O)[C@H](OC(C)=O)CC[C@@]2(C)[C@@H]1CC(Nc1ccc(S(=O)(=O)Nc2cc(C)on2)cc1)C1=CCOC1=O` (stereo partly specified), the growth was -1.13% (active).
